Reference: the supplement of paper PMC12645437, “Orthogonal IMiD-Degron Pairs Induce Selective Protein Degradation in Cells” (ACS Chemical Biology, 2025)
The full ranking holds about 8,300 sequences; the median of “log2 fold change of degron read counts, EGFP-low vs EGFP+ sorted cells (limma voom), compound-induced degradation” is about -1.1, and the highest 2% start at about 3.2. Only a selection was taken, and the highest values are over-represented in it overall.

T1: CRBN, Q96SW2
T1 chain: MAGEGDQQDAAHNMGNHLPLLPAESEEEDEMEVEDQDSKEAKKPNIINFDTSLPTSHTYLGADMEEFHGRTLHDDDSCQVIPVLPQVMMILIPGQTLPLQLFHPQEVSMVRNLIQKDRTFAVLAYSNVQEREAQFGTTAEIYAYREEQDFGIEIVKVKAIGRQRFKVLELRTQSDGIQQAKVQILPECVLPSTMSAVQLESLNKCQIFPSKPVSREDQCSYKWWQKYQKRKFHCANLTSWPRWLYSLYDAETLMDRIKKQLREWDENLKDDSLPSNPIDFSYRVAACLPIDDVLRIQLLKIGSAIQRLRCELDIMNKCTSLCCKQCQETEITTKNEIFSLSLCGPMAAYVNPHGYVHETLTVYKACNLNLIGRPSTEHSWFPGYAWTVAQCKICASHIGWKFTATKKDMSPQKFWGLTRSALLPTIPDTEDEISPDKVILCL


Target: T1, CRBN, Q96SW2
Assay: log2 fold change of degron read counts, EGFP-low vs EGFP+ sorted cells (limma voom), compound-induced degradation; higher = more compound-induced degradation of the degron-EGFP fusion; degrons are variants of IKZF1/3 zinc finger 2; compound dose not given here
Settings: Jurkat, 18 h
[1] = compound: compound 19 (5-tert-butyl-thalidomide)
[2] = compound: compound 22 (5-morpholino-thalidomide)
[3] = compound: compound 33 (diphenyl IMiD analogue)
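Note: pooled lentiviral library of zinc finger degron-EGFP fusions in mCherry-positive Jurkat cells, FACS-sorted after compound exposure, with degron abundance counted by next-generation sequencing.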

Sequence	log2 fold change of degron read counts [1]	log2 fold change of degron read counts [2]	log2 fold change of degron read counts [3]	log2 fold change of degron read counts (compound: thalidomide)
FCCPVCGAMFTQKGNLLRHIKL [46F_47C_49P_50V_52G_53A_54M_55F_67L_, Q9UKT9]	1.36	0.957	2.19	1.18
FGCNVCGACFTQKGNLLRHIKL [46F_47G_49N_50V_52G_53A_54C_55F_67L_, Q9UKT9]	0.221	0.434	1.03	-0.871
FRCEICGHAFTQKGNLLRHIKL [46F_47R_49E_50I_52G_53H_54A_55F_67L_, Q9UKT9]	-3.15	-2.82	-1.17	-1.87
FACNVCGAEFTQKGNLLRHIKL [46F_47A_49N_50V_52G_53A_54E_55F_67L_, Q9UKT9]	-1.27	-1.39	-1.75	-2.2
FMCSVCGHCFTQKGNLLRHIKL [46F_47M_49S_50V_52G_53H_54C_55F_67L_, Q9UKT9]	-2.46	-3.02	-2.83	-2.57
FICNQCGRSFTQKGNLLRHIKL [46F_47I_49N_50Q_52G_53R_54S_55F_67L_, Q9UKT9]	-3.32	-3.15	-3.35	-3.61
FACEQCGAKFTQKGNLLRHIKL [46F_47A_49E_50Q_52G_53A_54K_55F_67L_, Q9UKT9]	1.9	-1.51	-3.24	-1.44
LTCEICGFECTQKGNLLRHIKL [46L_47T_49E_50I_52G_53F_54E_55C_67L_, Q9UKT9]	-0.328	0.102	-0.375	0.759
